Measurements: PMC7862700, “An all-to-all approach to the identification of sequence-specific readers for epigenetic DNA modifications on cytosine”

Assays:
Test in all cases: DAPPL (digital affinity profiling via proximity ligation, sequencing); 10 mM Tris-HCl pH 7.5, 50 mM NaCl, 1 mM DTT, 4% glycerol, room temperature, 30 min; GST-TFs on glutathione beads, 16-mer random dsDNA library, 0.1% formaldehyde crosslink after washing; high values mean tight binding
FEV = target: T1, FEV (Homo sapiens, UniProt Q99581 1-238); settings: protein: recombinant; tags: N-terminal GST; dsDNA, one strand shown
T1 sequence: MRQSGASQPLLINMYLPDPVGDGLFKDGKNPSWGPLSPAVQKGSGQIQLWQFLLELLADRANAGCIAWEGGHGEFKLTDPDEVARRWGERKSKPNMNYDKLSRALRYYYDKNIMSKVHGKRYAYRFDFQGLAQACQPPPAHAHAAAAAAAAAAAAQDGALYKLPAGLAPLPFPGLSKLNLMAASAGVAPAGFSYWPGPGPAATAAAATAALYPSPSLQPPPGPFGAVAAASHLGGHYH
Procedure, shortened: (§1)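 The binding signal reported is, for every hexamer, its read frequency for a factor over its read frequency for the tag-only sample. Reads came from pools of yeast-expressed, GST-fused human transcription factors on glutathione beads, barcoded with DNA and mixed with that sample, which were incubated with 200 nmole of a random double-stranded 16-mer DNA library in Tris/NaCl/DTT/glycerol buffer at room temperature for 30 min. After washing, the pools were crosslinked with 0.1% formaldehyde, proximity-ligated with BsaI/T4 ligase for 1 h at 37 °C, PCR-amplified and sequenced on an Illumina NextSeq500.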

ETV5 = ETV5 (Homo sapiens, UniProt P41161 1-510); settings: protein: recombinant; tags: N-terminal GST; dsDNA, one strand shown
ETV5, sequence (P41161 whole entry): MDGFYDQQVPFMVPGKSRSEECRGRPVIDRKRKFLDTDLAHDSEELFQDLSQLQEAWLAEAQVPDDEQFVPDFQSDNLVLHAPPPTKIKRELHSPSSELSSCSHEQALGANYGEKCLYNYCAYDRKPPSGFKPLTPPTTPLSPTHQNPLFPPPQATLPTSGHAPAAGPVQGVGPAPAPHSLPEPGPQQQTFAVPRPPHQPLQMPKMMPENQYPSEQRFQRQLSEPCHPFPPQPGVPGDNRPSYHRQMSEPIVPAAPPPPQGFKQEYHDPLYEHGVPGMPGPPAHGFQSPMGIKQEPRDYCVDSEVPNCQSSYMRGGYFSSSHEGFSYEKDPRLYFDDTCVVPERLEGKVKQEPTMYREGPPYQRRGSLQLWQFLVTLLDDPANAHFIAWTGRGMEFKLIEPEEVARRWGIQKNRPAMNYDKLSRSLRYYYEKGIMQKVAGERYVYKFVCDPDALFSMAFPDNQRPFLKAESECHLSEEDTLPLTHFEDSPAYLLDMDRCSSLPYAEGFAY
Procedure, shortened: as §1

HSF1 = HSF1 (Homo sapiens, UniProt Q00613 1-529); settings: protein: recombinant; tags: N-terminal GST; chain copies: 3; dsDNA, one strand shown
HSF1, sequence (Q00613 whole entry): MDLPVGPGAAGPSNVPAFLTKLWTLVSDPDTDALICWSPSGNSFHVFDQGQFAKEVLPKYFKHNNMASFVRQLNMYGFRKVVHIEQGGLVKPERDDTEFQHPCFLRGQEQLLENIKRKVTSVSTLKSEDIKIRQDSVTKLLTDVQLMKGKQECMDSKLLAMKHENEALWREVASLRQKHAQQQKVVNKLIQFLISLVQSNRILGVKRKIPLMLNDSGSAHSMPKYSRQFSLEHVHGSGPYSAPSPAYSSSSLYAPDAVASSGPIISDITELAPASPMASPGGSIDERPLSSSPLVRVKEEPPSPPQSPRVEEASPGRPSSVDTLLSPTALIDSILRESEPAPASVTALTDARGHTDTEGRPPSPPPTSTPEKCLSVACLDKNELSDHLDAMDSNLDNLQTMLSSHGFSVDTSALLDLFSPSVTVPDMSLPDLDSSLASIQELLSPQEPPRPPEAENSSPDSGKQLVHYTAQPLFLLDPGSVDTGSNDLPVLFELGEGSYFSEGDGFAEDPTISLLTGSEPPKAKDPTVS
Procedure, shortened: as §1

SPIC = target: T2, SPIC (Homo sapiens, UniProt Q8N5J4 1-248); settings: protein: recombinant; tags: N-terminal GST; dsDNA, one strand shown
T2 sequence: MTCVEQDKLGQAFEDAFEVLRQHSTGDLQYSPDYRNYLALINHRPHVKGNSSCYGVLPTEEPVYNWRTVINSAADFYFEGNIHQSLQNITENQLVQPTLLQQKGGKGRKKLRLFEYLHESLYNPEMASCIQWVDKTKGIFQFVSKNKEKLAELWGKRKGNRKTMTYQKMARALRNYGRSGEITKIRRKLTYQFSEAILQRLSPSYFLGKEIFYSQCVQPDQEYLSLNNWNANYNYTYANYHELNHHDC
Procedure, shortened: as §1

ELF4 = ELF4 (Homo sapiens, UniProt Q99607 1-663); settings: protein: recombinant; tags: N-terminal GST; dsDNA, one strand shown
ELF4, sequence (Q99607 whole entry): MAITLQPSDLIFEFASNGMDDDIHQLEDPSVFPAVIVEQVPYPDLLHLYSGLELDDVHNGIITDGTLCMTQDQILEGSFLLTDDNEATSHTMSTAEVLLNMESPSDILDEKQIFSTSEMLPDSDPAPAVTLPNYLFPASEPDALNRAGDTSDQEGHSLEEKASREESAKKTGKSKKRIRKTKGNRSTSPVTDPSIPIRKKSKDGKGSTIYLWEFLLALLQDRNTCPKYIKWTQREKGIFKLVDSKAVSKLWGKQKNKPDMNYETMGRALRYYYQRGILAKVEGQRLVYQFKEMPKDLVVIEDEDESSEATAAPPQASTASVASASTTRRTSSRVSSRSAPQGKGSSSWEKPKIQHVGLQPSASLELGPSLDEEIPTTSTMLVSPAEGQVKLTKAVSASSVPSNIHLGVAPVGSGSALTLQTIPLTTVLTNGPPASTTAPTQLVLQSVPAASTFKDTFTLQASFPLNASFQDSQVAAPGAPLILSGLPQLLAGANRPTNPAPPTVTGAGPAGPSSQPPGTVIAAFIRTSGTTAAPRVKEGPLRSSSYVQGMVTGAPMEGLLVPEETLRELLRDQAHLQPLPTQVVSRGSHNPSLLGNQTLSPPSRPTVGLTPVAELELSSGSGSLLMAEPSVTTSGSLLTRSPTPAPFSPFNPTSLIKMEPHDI
Procedure, shortened: as §1

ELK4 = target: T3, ELK4 (Homo sapiens, UniProt P28324-2 1-405); settings: protein: recombinant; tags: N-terminal GST; dsDNA, one strand shown
T3 sequence: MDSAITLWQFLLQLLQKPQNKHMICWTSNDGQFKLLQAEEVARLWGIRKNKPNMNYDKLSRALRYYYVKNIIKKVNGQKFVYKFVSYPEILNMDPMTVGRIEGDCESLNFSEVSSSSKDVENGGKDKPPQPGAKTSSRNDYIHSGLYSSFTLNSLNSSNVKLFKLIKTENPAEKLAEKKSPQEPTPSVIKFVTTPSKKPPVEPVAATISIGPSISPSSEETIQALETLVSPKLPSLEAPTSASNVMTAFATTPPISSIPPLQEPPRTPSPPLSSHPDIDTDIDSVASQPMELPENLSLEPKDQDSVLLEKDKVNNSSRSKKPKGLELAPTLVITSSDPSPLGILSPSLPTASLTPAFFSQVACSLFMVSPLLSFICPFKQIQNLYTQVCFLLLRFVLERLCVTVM
Procedure, shortened: as §1

ETV2 = target: T4, ETV2 (Homo sapiens, UniProt O00321 1-342); settings: protein: recombinant; tags: N-terminal GST; dsDNA, one strand shown
T4 sequence: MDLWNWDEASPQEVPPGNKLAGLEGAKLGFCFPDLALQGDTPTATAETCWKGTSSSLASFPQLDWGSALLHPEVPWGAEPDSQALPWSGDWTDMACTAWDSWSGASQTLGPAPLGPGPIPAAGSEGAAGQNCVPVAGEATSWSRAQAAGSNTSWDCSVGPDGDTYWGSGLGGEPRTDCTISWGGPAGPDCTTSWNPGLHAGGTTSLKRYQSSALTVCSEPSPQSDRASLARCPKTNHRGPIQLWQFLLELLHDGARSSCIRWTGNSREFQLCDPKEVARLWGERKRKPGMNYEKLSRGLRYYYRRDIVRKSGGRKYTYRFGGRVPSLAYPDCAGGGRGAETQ
Procedure, shortened: as §1

ELF3 = target: T5, ELF3 (Homo sapiens, UniProt P78545 1-371); settings: protein: recombinant; tags: N-terminal GST; dsDNA, one strand shown
T5 sequence: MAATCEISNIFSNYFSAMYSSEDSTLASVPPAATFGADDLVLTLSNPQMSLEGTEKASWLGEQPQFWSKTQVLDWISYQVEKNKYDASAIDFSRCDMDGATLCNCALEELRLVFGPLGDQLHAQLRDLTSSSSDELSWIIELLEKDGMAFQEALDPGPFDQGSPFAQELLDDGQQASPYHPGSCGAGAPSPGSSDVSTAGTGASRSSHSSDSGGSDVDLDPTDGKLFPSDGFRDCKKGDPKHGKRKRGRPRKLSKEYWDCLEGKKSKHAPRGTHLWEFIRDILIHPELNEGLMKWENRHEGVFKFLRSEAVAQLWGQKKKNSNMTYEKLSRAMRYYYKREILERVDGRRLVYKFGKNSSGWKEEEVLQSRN
Procedure, shortened: as §1

CRX = CRX (Homo sapiens, UniProt O43186 1-299); settings: protein: recombinant; tags: N-terminal GST; dsDNA, one strand shown
CRX, sequence (O43186 whole entry): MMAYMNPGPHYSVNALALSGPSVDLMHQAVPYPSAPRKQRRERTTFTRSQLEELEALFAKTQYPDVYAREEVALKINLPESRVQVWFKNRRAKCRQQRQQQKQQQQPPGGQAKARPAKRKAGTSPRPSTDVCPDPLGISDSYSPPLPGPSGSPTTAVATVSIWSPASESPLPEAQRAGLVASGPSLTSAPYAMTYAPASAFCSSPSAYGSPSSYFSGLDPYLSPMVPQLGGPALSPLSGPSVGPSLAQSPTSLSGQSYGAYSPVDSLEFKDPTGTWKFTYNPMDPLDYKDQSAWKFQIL
Procedure, shortened: as §1

ETV1 = ETV1 (Homo sapiens, UniProt P50549 1-477); settings: protein: recombinant; tags: N-terminal GST; dsDNA, one strand shown
ETV1, sequence (P50549 whole entry): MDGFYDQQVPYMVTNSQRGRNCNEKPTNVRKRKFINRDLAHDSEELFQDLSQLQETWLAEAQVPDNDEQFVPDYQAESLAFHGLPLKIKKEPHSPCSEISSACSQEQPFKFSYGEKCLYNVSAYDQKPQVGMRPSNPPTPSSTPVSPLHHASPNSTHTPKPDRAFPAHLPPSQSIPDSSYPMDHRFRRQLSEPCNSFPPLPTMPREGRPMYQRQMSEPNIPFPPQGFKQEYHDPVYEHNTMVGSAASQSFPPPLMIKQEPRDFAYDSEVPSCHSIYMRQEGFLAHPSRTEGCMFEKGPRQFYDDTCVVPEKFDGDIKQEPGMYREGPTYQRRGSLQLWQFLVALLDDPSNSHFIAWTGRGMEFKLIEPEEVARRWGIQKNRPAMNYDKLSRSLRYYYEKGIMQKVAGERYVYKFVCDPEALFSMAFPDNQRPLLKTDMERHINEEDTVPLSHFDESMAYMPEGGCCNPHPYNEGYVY
Procedure, shortened: as §1

ERF = target: T6, ERF (Homo sapiens, UniProt P50548 1-548); settings: protein: recombinant; tags: N-terminal GST; dsDNA, one strand shown
T6 sequence: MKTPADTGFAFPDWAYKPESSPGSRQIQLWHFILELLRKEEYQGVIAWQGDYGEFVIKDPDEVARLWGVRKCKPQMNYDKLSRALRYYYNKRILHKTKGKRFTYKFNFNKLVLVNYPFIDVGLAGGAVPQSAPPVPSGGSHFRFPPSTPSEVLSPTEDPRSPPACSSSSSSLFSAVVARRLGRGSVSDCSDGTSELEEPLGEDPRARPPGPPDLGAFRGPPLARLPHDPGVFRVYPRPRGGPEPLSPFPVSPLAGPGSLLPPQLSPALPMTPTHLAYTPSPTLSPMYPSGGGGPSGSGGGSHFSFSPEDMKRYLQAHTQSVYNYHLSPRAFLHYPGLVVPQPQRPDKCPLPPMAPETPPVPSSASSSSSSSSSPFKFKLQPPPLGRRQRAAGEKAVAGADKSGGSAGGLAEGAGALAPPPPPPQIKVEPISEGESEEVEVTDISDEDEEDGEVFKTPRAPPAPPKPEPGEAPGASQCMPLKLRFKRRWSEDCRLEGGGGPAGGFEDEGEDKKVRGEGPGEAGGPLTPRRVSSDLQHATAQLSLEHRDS
Procedure, shortened: as §1

ETV3L = target: T7, ETV3L (Homo sapiens, UniProt Q6ZN32 1-361); settings: protein: recombinant; tags: N-terminal GST; dsDNA, one strand shown
T7 sequence: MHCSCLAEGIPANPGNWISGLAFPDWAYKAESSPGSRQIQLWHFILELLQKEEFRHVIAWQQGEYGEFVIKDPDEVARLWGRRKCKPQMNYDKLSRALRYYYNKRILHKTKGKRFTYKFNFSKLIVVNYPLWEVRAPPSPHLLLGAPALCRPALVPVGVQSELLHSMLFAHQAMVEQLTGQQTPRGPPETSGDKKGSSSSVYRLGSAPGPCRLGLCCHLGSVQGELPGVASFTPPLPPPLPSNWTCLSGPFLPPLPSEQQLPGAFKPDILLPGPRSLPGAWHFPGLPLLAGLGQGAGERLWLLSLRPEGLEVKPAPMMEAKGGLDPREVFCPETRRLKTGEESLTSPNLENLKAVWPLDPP
Procedure, shortened: as §1

ETS2 = target: T8, ETS2 (Homo sapiens, UniProt P15036 1-469); settings: protein: recombinant; tags: N-terminal GST; dsDNA, one strand shown
T8 sequence: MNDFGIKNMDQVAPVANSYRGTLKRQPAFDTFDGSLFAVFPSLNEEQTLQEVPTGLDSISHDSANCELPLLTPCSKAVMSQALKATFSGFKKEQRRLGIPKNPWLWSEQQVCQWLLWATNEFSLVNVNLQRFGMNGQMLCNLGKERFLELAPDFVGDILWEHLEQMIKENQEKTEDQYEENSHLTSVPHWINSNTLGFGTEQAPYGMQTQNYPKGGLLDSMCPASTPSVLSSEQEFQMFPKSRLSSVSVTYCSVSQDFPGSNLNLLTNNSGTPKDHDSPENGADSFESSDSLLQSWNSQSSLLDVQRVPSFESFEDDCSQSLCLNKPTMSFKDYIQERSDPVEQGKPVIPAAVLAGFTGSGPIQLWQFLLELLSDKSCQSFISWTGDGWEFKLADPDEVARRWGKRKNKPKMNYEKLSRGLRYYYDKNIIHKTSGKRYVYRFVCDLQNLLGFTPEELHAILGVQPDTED
Procedure, shortened: as §1

SPDEF = target: T9, SPDEF (Homo sapiens, UniProt O95238 1-335); settings: protein: recombinant; tags: N-terminal GST; dsDNA, one strand shown
T9 sequence: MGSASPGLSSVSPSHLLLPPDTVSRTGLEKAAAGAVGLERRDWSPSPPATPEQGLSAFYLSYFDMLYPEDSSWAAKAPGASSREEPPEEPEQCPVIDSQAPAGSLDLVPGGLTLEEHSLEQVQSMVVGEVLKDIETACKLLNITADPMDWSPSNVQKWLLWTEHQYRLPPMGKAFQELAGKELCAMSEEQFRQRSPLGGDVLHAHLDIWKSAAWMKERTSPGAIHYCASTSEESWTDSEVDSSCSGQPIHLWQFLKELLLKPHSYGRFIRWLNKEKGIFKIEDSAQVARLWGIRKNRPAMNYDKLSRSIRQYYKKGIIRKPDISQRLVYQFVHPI
Procedure, shortened: as §1

ETV7 = target: T10, ETV7 (Homo sapiens, UniProt Q9Y603 1-341); settings: protein: recombinant; tags: N-terminal GST; dsDNA, one strand shown
T10 sequence: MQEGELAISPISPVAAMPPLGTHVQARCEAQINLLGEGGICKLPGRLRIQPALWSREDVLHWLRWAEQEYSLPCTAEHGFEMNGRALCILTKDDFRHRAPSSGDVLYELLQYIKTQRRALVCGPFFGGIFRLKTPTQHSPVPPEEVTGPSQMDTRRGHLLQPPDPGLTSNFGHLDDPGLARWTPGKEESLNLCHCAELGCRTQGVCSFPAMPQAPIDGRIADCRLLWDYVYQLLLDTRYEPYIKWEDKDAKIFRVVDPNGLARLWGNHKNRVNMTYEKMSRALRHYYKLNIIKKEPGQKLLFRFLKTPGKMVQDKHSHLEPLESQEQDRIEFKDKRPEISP
Procedure, shortened: as §1

ELF5 = target: T11, ELF5 (Homo sapiens, UniProt Q9UKW6-2 1-255); settings: protein: recombinant; tags: N-terminal GST; dsDNA, one strand shown
T11 sequence: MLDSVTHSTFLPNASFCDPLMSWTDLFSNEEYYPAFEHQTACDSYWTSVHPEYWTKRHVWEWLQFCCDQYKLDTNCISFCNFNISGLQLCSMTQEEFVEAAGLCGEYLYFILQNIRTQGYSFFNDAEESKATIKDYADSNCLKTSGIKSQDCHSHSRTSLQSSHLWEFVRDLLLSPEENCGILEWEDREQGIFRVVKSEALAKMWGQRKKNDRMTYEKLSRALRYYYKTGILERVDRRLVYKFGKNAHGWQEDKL
Procedure, shortened: as §1

ETV3 = target: T12, ETV3 (Homo sapiens, UniProt P41162-2 1-143); settings: protein: recombinant; tags: N-terminal GST; dsDNA, one strand shown
T12 sequence: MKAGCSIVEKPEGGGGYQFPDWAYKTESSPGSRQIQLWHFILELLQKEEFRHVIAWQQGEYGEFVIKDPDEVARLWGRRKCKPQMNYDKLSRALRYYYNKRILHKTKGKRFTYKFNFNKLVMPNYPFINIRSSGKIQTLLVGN
Procedure, shortened: as §1

ETV6 = ETV6 (Homo sapiens, UniProt P41212 1-452); settings: protein: recombinant; tags: N-terminal GST; dsDNA, one strand shown
ETV6, sequence (P41212 whole entry): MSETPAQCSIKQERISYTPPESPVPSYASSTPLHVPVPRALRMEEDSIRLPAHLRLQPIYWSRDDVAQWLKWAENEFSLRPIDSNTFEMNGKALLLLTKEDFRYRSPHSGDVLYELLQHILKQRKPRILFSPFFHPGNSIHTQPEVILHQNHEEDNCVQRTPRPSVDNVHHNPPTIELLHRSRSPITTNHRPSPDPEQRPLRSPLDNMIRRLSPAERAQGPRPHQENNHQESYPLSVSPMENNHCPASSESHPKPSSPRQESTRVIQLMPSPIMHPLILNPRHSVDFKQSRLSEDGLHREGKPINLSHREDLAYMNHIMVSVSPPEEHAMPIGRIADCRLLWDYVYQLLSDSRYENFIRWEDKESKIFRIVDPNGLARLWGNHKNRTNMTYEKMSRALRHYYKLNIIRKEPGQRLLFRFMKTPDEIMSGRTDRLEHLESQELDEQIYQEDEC
Procedure, shortened: as §1

## ACGAAT
FEV
  binding signal: 1.17 fold enrichment (6-mer frequency, TF over GST control)
ETV5
  binding signal: 1.14 fold enrichment (6-mer frequency, TF over GST control)
HSF1
  binding signal: 1.39 fold enrichment (6-mer frequency, TF over GST control)
SPIC
  binding signal: 1.16 fold enrichment (6-mer frequency, TF over GST control)
ELF4
  binding signal: 1.11 fold enrichment (6-mer frequency, TF over GST control)
ELK4
  binding signal: 1.2 fold enrichment (6-mer frequency, TF over GST control)
ETV2
  binding signal: 1.15 fold enrichment (6-mer frequency, TF over GST control)
ELF3
  binding signal: 1.12 fold enrichment (6-mer frequency, TF over GST control)
CRX
  binding signal: 1.21 fold enrichment (6-mer frequency, TF over GST control)
ETV1
  binding signal: 1.14 fold enrichment (6-mer frequency, TF over GST control)
ERF
  binding signal: 1.17 fold enrichment (6-mer frequency, TF over GST control)
ETV3L
  binding signal: 1.15 fold enrichment (6-mer frequency, TF over GST control)
ETS2
  binding signal: 1.1 fold enrichment (6-mer frequency, TF over GST control)
SPDEF
  binding signal: 1.13 fold enrichment (6-mer frequency, TF over GST control)
ETV7
  binding signal: 1.23 fold enrichment (6-mer frequency, TF over GST control)
ELF5
  binding signal: 1.11 fold enrichment (6-mer frequency, TF over GST control)
ETV3
  binding signal: 1.11 fold enrichment (6-mer frequency, TF over GST control)
ETV6
  binding signal: 1.11 fold enrichment (6-mer frequency, TF over GST control)
